The record followed here is PubChem BioAssay (NCI).

This is part of a sample that, as a whole, favours compounds with a hit. Of some 79,000 tested, about 15% had one in any assay. A number with no mark means an inactive call. Active and inactive are the calls of the source. No stated cut-off is given here; in the data, active means growth inhibition above about 70%; inactive means the rest.

A short description of experiment [1]: NCI Yeast Anticancer Drug Screen. Data for the rad50 strain (AID 155).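 Further: 0% = growth of vehicle-only cultures of the same strain.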 The note with it: S. cerevisiae rad50 strain growth inhibition; at 50.0 µM; active compounds read high. The procedure, abridged: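 Readout: growth inhibition relative to vehicle-treated cultures. Compound exposure was carried out in a genetically defined yeast strain deficient in DNA damage repair.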

A short description of experiment [2]: NCI Yeast Anticancer Drug Screen. Data for the mec2-1 strain (AID 157). The note with it: S. cerevisiae mec2-1 strain, at 50.0 µM, active compounds read high. The procedure, abridged: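 Mutant yeast (mec2-1) grown with compound; growth inhibition relative to vehicle control reported.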
A short description of experiment [3]: NCI Yeast Anticancer Drug Screen. Data for the sgs1 mgt1 strain (AID 161).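 Further: 0% = growth of cultures given vehicle only.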 The note with it: S. cerevisiae sgs1 mgt1 strain, at 50.0 µM, active compounds read high. The procedure, abridged:
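Percent growth inhibition was derived by comparing compound-exposed mutant yeast with vehicle-exposed cultures. The strain carries alterations in DNA damage repair.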

Experiment [4] is described as follows: NCI Yeast Anticancer Drug Screen. Data for the cln2 rad14 strain (AID 165).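 Further: 0% = growth equal to vehicle treated cultures.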 The note with it: S. cerevisiae cln2 rad14 strain, at 50.0 µM, active compounds read high. The procedure, abridged:
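Readout is yeast growth inhibition versus vehicle-treated controls, using a strain with cln2 and rad14 alterations exposed to compound.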

Experiment [5] can be described thus: NCI Yeast Anticancer Drug Screen. Data for the bub3 strain (AID 167). To be noted: S. cerevisiae bub3 mutant strain, at 50.0 µM, active compounds read high. The procedure, abridged: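 Readout: yeast growth inhibition, expressed relative to vehicle-only wells. The test organism is a mutant strain from a panel with lesions in DNA repair or checkpoint genes.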
Experiment [6] is described as follows: NCI Yeast Anticancer Drug Screen. Data for the mlh1 rad18 strain (AID 175). The note with it: S. cerevisiae mlh1 rad18 strain growth inhibition; at 50.0 µM; active compounds read high. The procedure, abridged:
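Genetically defined yeast (DNA repair-deficient) exposed to compounds; growth inhibition determined relative to vehicle.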

Turning to `COc1ccc(Nc2nc3ccccc3nc2-c2cccs2)cc1`, the growth inhibition in experiment [1] is 5.2%; in experiment [2], -3.8%; in experiment [3], 23.5%; in experiment [4] it was -1.45%; in experiment [5], 14.3%; in experiment [6], 17.3%.
Take `Cn1ncnc1CCc1ccccc1`: the growth inhibition is -10.3% in experiment [1]; -3.9% in experiment [2]; -40.5% in experiment [3]; -4.55% in experiment [4]; -14% in experiment [5]; -21.1% in experiment [6].
Consider `CC(=O)CC(=O)NCc1cccc(C)n1`, for which the growth inhibition in experiment [1] is 38.1%; in experiment [2], 24.6%; in experiment [3], 28.6%; in experiment [4], -8.15%; in experiment [5], 20.9%; in experiment [6], 24.1%.
Consider `CC(NC(=O)NC(C)(C)C)NC(=O)C(N)CC(=O)O` (stereo unspecified), for which the growth inhibition in experiment [1] is -51.8%; in experiment [2], -20.1%; in experiment [3], -25.4%; in experiment [4], 19.4%; in experiment [5] it was 12.7%; in experiment [6] it was -20.4%.
Regarding `Cc1cc2nc3ccc(O)cc3[n+](C)c2cc1N`, the growth inhibition in experiment [1] is 57.7%; in experiment [2], 28.6%; in experiment [3], 31.6%; in experiment [4] it was 31.1%; in experiment [5] it was 15.9%; in experiment [6] it was 26.3%.
As to `CC(C(=O)n1c2ccccc2c2ccccc21)N(c1ccccc1)c1ccccc1` (stereo unspecified), the growth inhibition in experiment [1] was -16.8%; in experiment [2], -15.1%; in experiment [3], -30.2%; in experiment [4] it was 9.15%; in experiment [5], -29.4%; in experiment [6], -19.6%.
As to `COc1ccc(C2SCC(=O)N2NC(=O)c2ccc(NC(C)=O)cc2)c(OC)c1` (stereo unspecified), the growth inhibition in experiment [1] was -27.7%; in experiment [2], -7.5%; in experiment [3], -23.2%; in experiment [4], 12.1%; in experiment [5] it was -22%; in experiment [6], -11.7%.
Turning to `Cc1cc2c(cc1Cl)SC(NNc1cnc3ccccc3n1)=NS2(=O)=O`, the growth inhibition was 23.3% in experiment [1]; 21.6% in experiment [2]; 35.7% in experiment [3]; 20.2% in experiment [4]; 19.1% in experiment [5]; 4.8% in experiment [6].
Take `Cc1ccc(NC(=O)OCC2CC3C=CC2C3)cc1NC(=O)OCC1CC2C=CC1C2` (stereo unspecified): the growth inhibition in experiment [1] was -21.2%; in experiment [2], -14.3%; in experiment [3] it was -14.8%; in experiment [4], -6.8%; in experiment [5] it was -3.25%; in experiment [6], 3.7%.
With `O=C(O)C(Br)C(Br)C(=O)Nc1cccc(C(F)(F)F)c1` (stereo unspecified), the growth inhibition in experiment [1] was 17.4%; in experiment [2], -5.55%; in experiment [3] it was 14.9%; in experiment [4], 0.6%; in experiment [5] it was -2.15%; in experiment [6], 24.4%.
`N/N=C(/Cc1ccccc1)NNO`: the growth inhibition was 30.4% in experiment [1]; 13.8% in experiment [2]; 27.1% in experiment [3]; 22.4% in experiment [4]; 12.8% in experiment [5]; 22.2% in experiment [6].
Consider `CCCCCCCCCCCCCCCCOP(=O)(O)OP(=O)(O)OCC1OC(n2ccc(N)nc2=O)CC1O` (stereo unspecified), for which the growth inhibition in experiment [1] was -10.2%; in experiment [2], -3.9%; in experiment [3], 8.7%; in experiment [4], -17.8%; in experiment [5] it was 20.6%; in experiment [6] it was 12.7%.
On to `Cc1ccc(S(=O)(=O)OCC(C)(C)CC#N)cc1`, for which the growth inhibition in experiment [1] is 10.9%; in experiment [2], 30.6%; in experiment [3], 35.9%; in experiment [4], 16.9%; in experiment [5], 46.4%; in experiment [6], 23.9%.
Take `CCOC(=O)c1ccc(N=Cc2ccc(N(CCC#N)S(=O)(=O)c3ccccc3)cc2C)cc1`: the growth inhibition in experiment [1] is -3.9%; in experiment [2], 15.1%; in experiment [3] it was -20%; in experiment [4] it was 6.95%; in experiment [5], 2.95%; in experiment [6], -3.95%.
Regarding `CC[n+]1[b-](C(C)(C)C)n(/N=C/C(C)(C)C)[b-](C(C)(C)C)[n+]1CC`, the growth inhibition in experiment [1] was 0.7%; in experiment [2], -13.2%; in experiment [3], -19.9%; in experiment [4] it was 20.4%; in experiment [5], -11.2%; in experiment [6], 4.95%.
Turning to `Oc1ccccc1C1SC(c2ccccc2O)SC(c2ccccc2O)S1` (stereo unspecified), the growth inhibition in experiment [1] is 96.9% (active); in experiment [2], 96% (active); in experiment [3] it was 95.7% (active); in experiment [4], 93.1% (active); in experiment [5], 97% (active); in experiment [6], 95.8% (active).
Regarding `COc1ccccc1C1C(C(=O)Nc2ccccc2)=C(C)NC(C)=C1C(=O)Nc1ccccc1`, the growth inhibition in experiment [1] was -3.2%; in experiment [2], -21.9%; in experiment [3] it was -36.2%; in experiment [4] it was 15.1%; in experiment [5], -3.85%; in experiment [6], -11.2%.
Consider `O=C1c2c(ccc3c2CCCC3)CC12Cc1ccc3c(c1C2=O)CCCC3`, for which the growth inhibition is 20.1% in experiment [1]; 13.8% in experiment [2]; -0.85% in experiment [3]; 23.9% in experiment [4]; 7% in experiment [5]; 12.1% in experiment [6].
Turning to `CC(C)(C)c1ccc(OC(=S)Nc2ccccc2)cc1`, the growth inhibition is -32.8% in experiment [1]; -6.25% in experiment [2]; -17.4% in experiment [3]; -17.2% in experiment [4]; -13.6% in experiment [5]; 2.5% in experiment [6].
Regarding `O=C1c2cccc(S)c2C(=O)c2cccc(S)c21`, the growth inhibition is -21.5% in experiment [1]; -11.3% in experiment [2]; -9.75% in experiment [3]; 4.7% in experiment [4]; 5.35% in experiment [5]; -15.5% in experiment [6].
Regarding `Cc1ccc(Cl)cc1NS(=O)(=O)c1ccccc1`, the growth inhibition is -4.35% in experiment [1]; -31.1% in experiment [2]; -2.8% in experiment [3]; -14.3% in experiment [4]; -22.8% in experiment [5]; 5.55% in experiment [6].
